Data as given in PubChem BioAssay AID652257 (The Scripps Research Institute Molecular Screening Center, 2013).
In all, about 370,000 compounds went through this assay and about 4,800 (1.3%) were called active.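 The calls were made as follows: active = inhibition above about 21% made by adding two undisclosed values (limit read from the data); inactive = the rest.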 The sample as a whole holds a higher share of actives than the screen did.

Molecular target: Protein arginine N-methyltransferase 1 (Homo sapiens) (UniProt Q99873)
Sequence (Q99873 whole entry, looked up): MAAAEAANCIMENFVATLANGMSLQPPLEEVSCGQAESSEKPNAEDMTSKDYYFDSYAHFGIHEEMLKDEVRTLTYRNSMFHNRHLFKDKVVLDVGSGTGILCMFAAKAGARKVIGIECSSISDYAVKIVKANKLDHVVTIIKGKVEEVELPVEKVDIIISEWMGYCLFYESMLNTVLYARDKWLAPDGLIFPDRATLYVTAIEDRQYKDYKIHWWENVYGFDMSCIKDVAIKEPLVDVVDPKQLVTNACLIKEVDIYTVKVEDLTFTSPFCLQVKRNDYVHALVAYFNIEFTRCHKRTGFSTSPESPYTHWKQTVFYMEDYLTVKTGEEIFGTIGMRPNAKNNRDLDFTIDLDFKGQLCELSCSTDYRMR
Experiment: human PRMT1 activity-probe blockers – biochemical, fluorescence polarization, primary screen (AID 652257)
Details: recombinant PRMT1, activity-based probe fluorescence polarization; at 2.79 µM; hits give high values

Row | SMILES | inhibition
1 | CC(C)CNS(=O)(=O)CC1NCCc2ccccc21 (configuration not stated) | 4.3% (inactive)
2 | Cc1ccc(-n2c(SCC(=O)Nc3cccc4ccccc34)nnc2-c2ccccn2)cc1 | -1.87% (inactive)
3 | O=C1CC(Sc2ncn[nH]2)C(=O)N1c1ccccc1 (configuration not stated) | 60.4% (active)
4 | O=C(NCCN1C(=O)S/C(=C\c2cccnc2)C1=O)c1ccc(S(=O)(=O)N2CCCC2)cc1 | 4.69% (inactive)
5 | O=C(NC1CCCCN(Cc2cccc(C(F)(F)F)c2)C1=O)c1ccccc1I (configuration not stated) | -1.71% (inactive)
6 | O=C(CN1CCN(S(=O)(=O)c2cc(Cl)ccc2Cl)CC1)c1ccc(O)c(O)c1 | 18.9% (inactive)
7 | Cc1ccc(S(=O)(=O)NC(=O)N2CCCC(C)(C)C2)cc1 | -1.8% (inactive)
8 | O=C(NCC(=O)N1CCN(c2ncc(C(F)(F)F)cc2Cl)CC1)c1ccc(Br)o1 | -1.7% (inactive)
9 | CCCNC(=O)C1CC(=O)N(c2ccc(OCc3ccccc3)cc2)C1 (configuration not stated) | -0.86% (inactive)
10 | Fc1ccc(COc2cccc(-c3n[nH]c(=S)o3)c2)cc1 | 31.7% (active)
11 | Cc1ccccc1NC(=O)C1CCN(c2ncccn2)CC1 | 8.54% (inactive)
12 | Cc1ccc(Cc2c(-c3ccc(Cl)cc3)nc3c4ccccc4ccn23)cc1 | -0.73% (inactive)
13 | CC(=O)Nc1ccc(C(=O)Nc2nc(-c3cc(C)n(Cc4ccccc4)c3C)cs2)cc1 | 25.2% (active)
14 | O=C(N1CCOCC1)N1CC[C@H]2[C@H](CCCN2Cc2ccc(F)cc2)C1 | 5.12% (inactive)
15 | CN1CCN(C(=O)c2cnn(-c3ccccc3)c2NC(=O)c2ccc([N+](=O)[O-])cc2)CC1 | 4.06% (inactive)
16 | CC1(C(=O)NCc2ccc3c(c2)OCO3)CCN1CCc1ccccc1 (configuration not stated) | -4.72% (inactive)
17 | COc1cc2c(=O)n(C)c3ccccc3c2cc1OC | 0.5% (inactive)
18 | COc1ccc(C(=O)COC(=O)COc2ccc(C)c(C)c2)cc1 | 29.1% (active)
19 | CCCn1c(N)c(C(=O)CSc2nnc(-c3cccnc3)n2-c2ccc(C)cc2C)c(=O)[nH]c1=O | -1.38% (inactive)
20 | CCc1ccc(NC(=O)C(C)OC(=O)/C=C/c2cccc([N+](=O)[O-])c2)cc1 (configuration not stated) | -0.43% (inactive)
21 | O=C(O)/C=C/C(=O)NNc1ccc([N+](=O)[O-])cc1 | 59% (active)
22 | CC(=O)N1CC[n+]2c(-c3ccc([N+](=O)[O-])cc3)csc21 | 52.3% (active)

Row | SMILES | inhibition
23 | CCCCC(=O)NC(c1ccc(OC)c(OC)c1)c1ccc2cccnc2c1O (configuration not stated) | -1.04% (inactive)
24 | CN(Cc1ccc(F)cc1)C(=O)COc1ccc2ccccc2c1 | 6.77% (inactive)
25 | COc1ccc(CCNCc2c(-c3ccccc3)n(C)c3ccccc23)cc1 | 2.67% (inactive)
26 | C=CCN1C(=O)[C@@H](CC(=O)N2CCN(C(=O)c3ccco3)CC2)[C@]2(C(=O)OC)CCCCC=C12 | 0.68% (inactive)
27 | O=C(Oc1ccc(Br)cc1C(=S)N1CCOCC1)c1cccc([N+](=O)[O-])c1 | 5.11% (inactive)
28 | CCN(CC(=O)Nc1ccc(OC)cc1)C(=O)c1ccc(Cl)c(S(=O)(=O)N2CCCC2)c1 | -2.9% (inactive)
29 | CN[C@H]1C[C@H]2c3cc(N4CCOCC4)ccc3CCN2C[C@H]1[C@H](C)O | 1.75% (inactive)
30 | NS(=O)(=O)c1ccc(NC(=S)NC(=O)c2cccnc2)cc1 | 0.33% (inactive)
31 | O=c1ccc2c(-c3ccccc3S(=O)(=O)O)c3ccc(O)c(O)c3oc-2c1O | 66.9% (active)
32 | O=C1C(=O)N(Cc2ccc(-c3ccsc3)cc2)c2ccc(OC(F)(F)F)cc21 | -4.19% (inactive)
33 | Cc1cc(NC(=O)CSCC(=O)NC(C)c2ccccc2)no1 (configuration not stated) | -1.57% (inactive)
34 | COC(=O)c1ccc(Cc2ccccc2)o1 | -1.95% (inactive)
35 | Cc1cccc(N2CCN(C(=O)/C=C/c3ccco3)CC2)c1C | 29.9% (active)
36 | CN1c2ccc(C=O)c3c(C=O)ccc(c23)N(C)C1(C)C | 68.8% (active)
37 | Cc1ccc(C(=O)C2CCN(CC(=O)NCCC(C)C)CC2)cc1 | 4.05% (inactive)
38 | Cc1ccccc1N1CC(C(=O)Nc2nnc(SCCC3OCCO3)s2)CC1=O (configuration not stated) | 5.12% (inactive)
39 | CC(C)N1CCCCC(NC(=O)C(C)(C)C)C1=O (configuration not stated) | -1.77% (inactive)
40 | O=C(CCC(=O)N1CCN(S(=O)(=O)c2ccccc2)CC1)NC1CCCc2ccccc21 (configuration not stated) | 2.87% (inactive)
41 | C#CCN([C@H](C(=O)OC)C(C)CC)S(=O)(=O)c1ccccc1Br (some centres not stated) | 1.85% (inactive)
42 | O=C(COC(=O)c1ccc2ncsc2c1)Nc1ccc(Cl)cc1 | 14.3% (inactive)
43 | S=c1[nH]nc(-c2ccco2)n1/N=C/c1ccc(Br)s1 | 34.3% (active)
44 | O=C(NN1C(=O)C2C3C=CC(O3)C2C1=O)c1ccncc1 (configuration not stated) | 3.88% (inactive)

Row | SMILES | inhibition
45 | C#CCCN([C@H](C(=O)OC)C(C)C)S(=O)(=O)c1ccc(F)cc1Br | 1.71% (inactive)
46 | Cc1ccc(CSc2nnc(SCC(=O)NN=Cc3cc(Br)ccc3F)s2)cc1 | 3.3% (inactive)
47 | Cc1ccc(NC(=O)C(CC(=O)O)C2CCCO2)c(C)c1 (configuration not stated) | 2.66% (inactive)
48 | COc1ccc(CCNC(=O)CSc2nc3c([nH]2)c(=O)n(C)c(=O)n3C)cc1 | 1.93% (inactive)
49 | COc1cccc2c1C(=O)c1c(O)c3c(c(O)c1C2=O)CC(O)(C(C)=NNC(=O)c1ccc(Cl)c(Cl)c1)CC3OC1CC(N)C(O)C(C)O1 (configuration not stated) | 179% (active)
50 | Cc1ccc2nc(CN(C)C(=O)[C@@H](Cc3ccccc3)NC(=O)[C@H]3O[C@@H](n4ccc(=O)[nH]c4=O)[C@H](O)[C@@H]3O)[nH]c2c1 | 1.16% (inactive)
51 | COc1ccccc1S(=O)(=O)c1c(C)cc(C)[nH]c1=O | -5.06% (inactive)
52 | CN=C1SC(C(=O)O)CC(=O)N1C (configuration not stated) | 0.87% (inactive)
53 | CC(=O)Nc1cc(-c2ccccc2F)cn2c(-c3cccc(C(F)(F)F)c3)cnc12 | 2.67% (inactive)
54 | CC1CCN(c2ccc(C(=O)O)cc2NS(=O)(=O)c2ccc(Br)s2)CC1 | -1.42% (inactive)
55 | CN(C)c1ccc(N/C=C/C(=O)C(F)(F)F)cc1 | 36.9% (active)
56 | CN(C)c1ccc(NC(=O)NC2CCCCN(Cc3ccc(Cl)cc3)C2=O)cc1 (configuration not stated) | 4.83% (inactive)
57 | O=C(NCCc1ccc(Cl)cc1Cl)c1cc([N+](=O)[O-])c[nH]c1=O | -1.63% (inactive)
58 | Cc1ccccc1NC(=O)Cn1nnc(-c2ccccc2F)n1 | -2.95% (inactive)
59 | O=C(CSc1nc2ccccc2s1)NN=Cc1ccc(O)cc1O | -0.64% (inactive)
60 | CN(C)C(CNC(=O)CCCOc1ccccc1)c1ccco1 (configuration not stated) | -0.86% (inactive)
61 | O=S(=O)(c1ccc(SCc2ccc(Br)cc2)nc1)N1CCOCC1 | 0.76% (inactive)
62 | Cc1ccc(C(=O)NCC(=O)NC2CC2)cc1 | -3.08% (inactive)
63 | O=C(COC(=O)c1ccccc1SCC(=O)N1CCCC1)Nc1ccccc1OC(F)F | 2.04% (inactive)
64 | COc1ccc(N2CCN(CCNS(=O)(=O)c3ccc([N+](=O)[O-])cc3)CC2)cc1 | -4.73% (inactive)
65 | Cc1cccc(NC(=O)C[C@H]2CC[C@H]3[C@@H](COc4ccc(NC(=O)Nc5ccccc5)cc4C(=O)N3C)O2)c1 | 0.26% (inactive)
66 | Nc1nnc(SCC(=O)NCC(=O)Nc2ccc(F)c(F)c2F)s1 | 0.28% (inactive)

Row | SMILES | inhibition
67 | CCc1c(C)nc(N)n2c(SCC(=O)NC3CCCCC3)nnc12 | -2.99% (inactive)
68 | COc1cccc(N2CCN(CC(=O)N(C)Cc3ccc(F)cc3)CC2)c1 | 0.17% (inactive)
69 | Cc1ccc(N)cc1CN1CCN(c2ncc(Cc3ccccc3)cn2)CC1 | -1.39% (inactive)
70 | Nc1ccc2nc3c(=O)[nH]c(=S)[nH]c3nc2c1 | 129% (active)
71 | COc1ccc(C)cc1NC(=S)N1CCOCC1 | -1.44% (inactive)
72 | O=C(C1CCCN1S(=O)(=O)c1ccccc1)N1CCc2ccccc2C1 (configuration not stated) | -6.97% (inactive)
73 | CC1(C(=O)NCc2ccc3c(c2)OCO3)CCN1C(=O)Cc1cccc2ccccc12 (configuration not stated) | 24.5% (active)
74 | COc1cc2[nH]c(=S)n(Cc3ccc(F)cc3)c(=O)c2cc1OC | 1.22% (inactive)
75 | Cc1ccc(CNC(=O)CCS(=O)(=O)c2ccc3c(c2)CC(C)N3C(=O)C2CC2)o1 (configuration not stated) | 35.6% (active)
76 | CCS(=O)(=O)c1cc([N+](=O)[O-])c(Sc2ccccc2N)s1 | 66.1% (active)
77 | Cc1ccc(-n2c(SCC(=O)Nc3ccc(S(=O)(=O)Nc4nccs4)cc3)nnc2-c2ccccn2)cc1 | -1.31% (inactive)
78 | O=C(Nc1cccc(C(=O)NC2CC2)c1)c1ccc(F)c(S(=O)(=O)N2CCOCC2)c1 | 1.48% (inactive)
79 | CCCOc1ccc(C(=O)C(CCC(CNCC)C(=O)c2ccc(OCCC)cc2)CNCC)cc1 (configuration not stated) | -1.8% (inactive)
80 | N#CC1=C(N)Oc2c(sc3ccccc23)C1c1ccco1 (configuration not stated) | 26.8% (active)
81 | COc1ccc(C(=O)Nc2ccc(-n3nncc3C(C)(C)C)cc2)cc1 | 1.48% (inactive)
82 | O=C(COC(=O)Cc1ccc(F)cc1)Nc1cc(S(=O)(=O)N2CCOCC2)ccc1N1CCCC1 | -0.54% (inactive)
83 | O=S(=O)(c1ccccc1)N1CCC(c2nc3ccccc3o2)CC1 | -3.15% (inactive)
84 | Cc1ccc2c(cnn2C(=O)CCC(=O)NC2CCCC2)c1 | 3.39% (inactive)
85 | COCCN(C(=O)c1ccco1)c1nnc(-c2ccc(OC)cc2)s1 | 1.28% (inactive)
86 | CN(C)[C@H]1CCN(c2cccc3c2S(=O)(=O)N2CC[C@H](C2)O3)C1 | 0.28% (inactive)
87 | c1csc(-c2nnc(SCc3nc4ccccc4[nH]3)o2)c1 | -6.14% (inactive)
